Test results taken from PubChem BioAssay AID485317 (Broad Institute, 2010).
The campaign covered roughly 290,000 compounds. About 11,000 (3.8%) were called active. This excerpt belongs to a sample that is enriched for actives. A number with no mark means an inactive call.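 How the source made its calls: active means mean replicate inhibition above about 79%, with every replicate also reaching it (limit read from the data); inconclusive means only one of the two criteria met; inactive means mean below limit and not every replicate reaching it.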

Molecular target: FAD-linked sulfhydryl oxidase ALR (Homo sapiens) (UniProt P55789)
Assay: inhibitors of human ALR sulfhydryl oxidase, primary screen, biochemical, H2O2 detection, HRP-luminol luminescence, single point (AID 485317)
Details: purified ALR, DTT oxidation, stronger effect = higher value, concentration not given here

Sequence of FAD-linked sulfhydryl oxidase ALR (Homo sapiens) (P55789 whole entry, looked up): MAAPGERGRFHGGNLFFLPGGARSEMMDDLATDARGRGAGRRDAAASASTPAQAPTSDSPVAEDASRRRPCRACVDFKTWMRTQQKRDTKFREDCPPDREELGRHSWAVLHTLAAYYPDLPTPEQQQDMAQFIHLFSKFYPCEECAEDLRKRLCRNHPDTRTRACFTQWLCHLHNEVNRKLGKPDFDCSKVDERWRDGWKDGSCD

Structure (SMILES)	inhibition
CCCCN(C(=O)c1ccc2ccccc2c1)c1c(N)n(CCCC)c(=O)[nH]c1=O	-4.16%
COc1ccc(OC)c(NC(=O)COC(=O)Cc2ccsc2)c1	-0.814%
O=C1CCCC(O)=C1N=Nc1ccc2ncsc2c1	97.4% (active)
CCOc1cc(/C=N/NC(=O)c2cc(-c3ccccc3)nc3ccccc23)ccc1O	12.6%
COc1ccc(/C=C(\C#N)C(=O)ONC2=NCCCCC2)cc1	12.1%
COc1cccc(CNC(=O)COC(=O)CN2C(=O)NC3(CCCCC3C)C2=O)c1 (configuration not stated)	2.16%
CCOC(=O)C1CCN(C(=O)c2cccc(S(=O)(=O)N(CC)c3ccccc3)c2)CC1	-13.6%
CCOC(=O)C1CCN(S(=O)(=O)c2ccc3c(c2)N(C(C)=O)CCO3)CC1	25.7%
Cc1cccc(C(=O)N2CCC(c3nc4ccccc4s3)CC2)c1	-11.6%
Cc1occc1C(=O)N/N=C/c1ccc(-c2cccc([N+](=O)[O-])c2)o1	-4.94%
CCOc1ccccc1NC(=O)CCc1nnc2ccc(NCc3ccco3)nn12	1.12%
CC(C)(C)OC(=O)C[C@@H]1C/C=C\C[C@@H](CC(=O)NCCO)C(=O)N[C@H](Cc2c[nH]c3ccccc23)COC1=O	-9.99%
CC1=C(C(=O)NC2CC(C)(C)Cc3c2cnn3-c2ccc(C)cc2)OCCO1 (configuration not stated)	-16.8%
O=C(COC(=O)c1cc(S(=O)(=O)N2CCOCC2)ccc1Cl)NCCc1ccccc1	-0.788%
COc1ccc(N2CCN(C(=O)/C(C#N)=C/c3ccccc3)CC2)cc1	33.6%
C=CC[C@H](CC(=O)OC(C)(C)C)C(=O)OC[C@H]1CCCN1C(=O)[C@H](CC=C)CC(=O)N(CCO)Cc1ccccc1	-5.27%
Cc1ccc(Nc2c(F)c(F)c(F)c(F)c2C(=O)O)c(C)c1	98.2% (active)
COc1ccc(C(=O)C(C)OC(=O)c2cccc(S(=O)(=O)Nc3c(C)n(C)n(-c4ccccc4)c3=O)c2)cc1 (configuration not stated)	-0.831%
O=C(NCCCN1CCCC1=O)c1cccc(S(=O)(=O)NCc2ccccc2)c1	0.0635%
CC(=O)Nc1ccc(NS(=O)(=O)c2ccc3c(c2)NC(=O)CC(=O)N3)cc1	-6.71%
CCCn1c(C)cc(-c2csc(NC(=O)CCc3nc4ccccc4c(=O)[nH]3)n2)c1C	-8.89%
C[C@H](NC(=O)c1[nH]cnc1C(=O)Nc1nccs1)c1ccccc1	-11.7%
Cc1ccc(-c2cc(=O)[nH]c(NCc3ccccc3)n2)cc1	-7.47%

Structure (SMILES)	inhibition
Cn1c(N)c(C(=O)COC(=O)/C=C/c2cccc(C(F)(F)F)c2)c(=O)n(C)c1=O	-1.31%
Cc1[nH]c2ccccc2c1C(=O)CSCC(=O)O	98.3% (active)
O=C(CN1CCN(S(=O)(=O)c2cccc(Cl)c2)CC1)N1CCCCC1	14.4%
CCC[C@H]1CCCC/C=C\CCCC(=O)OCCN1C(=O)OC(C)(C)C	-2.32%
Cc1ccc(OCC(=O)Nc2ccccc2C(=O)NC2CC2)cc1	-2.04%
Cc1cc(OC(C)C(=O)Nc2ccc(S(=O)(=O)Nc3onc(C)c3C)cc2)cc(C)c1Cl (configuration not stated)	97.6% (active)
CS(=O)(=O)N(CC(=O)N1CCc2ccccc2C1)c1ccc(Br)cc1	-3.9%
COCCn1c(SCC(=O)Nc2ccc3c(c2)CCC3)nc2ccccc2c1=O	-0.883%
Cc1noc(C)c1NC(=O)Nc1cccc2c1O[C@H](CN(C)S(=O)(=O)c1c(C)noc1C)[C@@H](C)CN([C@H](C)CO)C2=O	1.87%
O=C(Cn1cnc2c(OCc3ccccc3)ncnc21)NCCCn1ccnc1	-1.71%
CC(C)NC(=O)N1CCN(c2ccncc2S(=O)(=O)N2CCCCC2)CC1	-2.12%
CCc1ccc(Nc2n[n+](-c3ccccc3)c(-c3cccc(Cl)c3Cl)s2)cc1	-4.3%
O=C(NCc1ccncc1)c1ccc(NS(=O)(=O)c2cccc([N+](=O)[O-])c2)cc1	-17.6%
O=C(C1CCN(Cc2ccc(Cl)cc2)CC1)N1CCN(Cc2ccc3c(c2)OCO3)CC1	-2.64%
Cc1c(NC(=O)CN(C)CC(=O)Nc2ccc(F)c(F)c2F)c(=O)n(-c2ccccc2)n1C	-2.04%
Cc1nc2ccccn2c(=O)c1NC(=O)c1cccs1	-1.56%
O=S(=O)(c1ccc(SCc2ccccc2)nc1)N1CCCCCC1	-0.984%
O=C(C1CCCN(S(=O)(=O)c2ccccc2)C1)N1CCN(c2ccc(F)cc2)CC1 (configuration not stated)	19.8%
COc1ccc(C2CC(c3cccs3)=NN2c2ccc(F)cc2)cc1OC (configuration not stated)	-1.9%
CN(c1ccccc1)c1ccc(/C=c2\s/c(=C(/C#N)C(=O)C(C)(C)C)n(Cc3ccco3)c2=O)cc1	-25.2%
CC(C)CN(C(=O)COC(=O)c1ccc(Cl)c(N)c1)c1c(N)n(Cc2ccccc2)c(=O)[nH]c1=O	-4.01%
Cc1cc(=O)oc2cc(NC(=O)C(C)Oc3ccccc3)ccc12 (configuration not stated)	-2.52%
COc1ccc(S(=O)(=O)N2CCN(c3cnccn3)CC2)cc1	-0.305%

Structure (SMILES)	inhibition
Cc1cc(C(C)(C)C)cc(C)c1N	-3.27%
Cc1cc(NC(=O)CSc2nnc(-c3ccco3)n2N)no1	-0.748%
COc1cccc(-c2ccc(SCC(=O)N3CCN(c4ccccc4)CC3)nn2)c1	88.3% (active)
c1ccc2cc(CCCc3cc4ccccc4cn3)ncc2c1	2.21%
COc1cccc2[nH]c(C(=O)NCCc3ccccc3)cc12	-7.11%
O=C(O)CC1=C(Nc2ccccc2)C(=O)N(c2ccccc2)C1c1ccc(Cl)cc1 (configuration not stated)	96.7% (active)
O=C(N/N=C/c1ccccn1)c1cccnc1	-5.07%
CCn1c(CSCc2c(Cl)cccc2Cl)n[nH]c1=S	67.9%
O=C1OC(/C=C/c2ccccc2)=NC/1=C/c1ccco1	9.93%
O=C(COC(=O)c1ncc(Cl)c(Cl)c1Cl)NCc1ccccc1	-2.75%
Cc1ccc(C(c2sc3nc(C)nn3c2O)N2CCN(c3ccc(F)cc3)CC2)cc1 (configuration not stated)	2.24%
CN(C)N=Nc1ccc2nc[nH]c2c1	92.1% (active)
CN(C)CCN(C(=O)CN1C(=O)c2ccccc2C1=O)c1nc2cc3c(cc2s1)OCCO3	-1.15%
COc1cc2c(cc1OC)C(C(=O)Nc1cc(C)c(OC)c(C)c1)CC(=O)N2 (configuration not stated)	-6.22%
Nc1ccc(Nc2ccccc2)cc1	-2.25%
CN(C)c1ccc(/C=N/NC(=O)c2ccc(Cn3cc(Br)cn3)o2)cc1	98.5% (active)
Cc1ccc(-n2c(-c3ccc(Cl)cc3)n[nH]c2=S)cc1	-1.26%
Cc1cccc(C)c1-n1c(C)cc(/C=C2\C(=O)NN(c3ccccc3)C2=O)c1C	21.8%
CCCN(CC1CC1)C(=O)COC(=O)c1ccc(C)cc1O	5.02%
CN(C(=O)c1cccc(NC(=O)C2CCN(C(=O)OC(C)(C)C)CC2)c1)C1CCC1	4.19%
CCCCOC(=O)CCCc1ccc([N+](=O)[O-])cc1[N+](=O)[O-]	-8.65%
CCOC(=O)c1sc(NC(=O)CSc2n[nH]c(CC)n2)nc1C	-1.87%
CC(OC(=O)CCCOc1ccccc1)C(=O)Nc1ccc(Cl)cn1 (configuration not stated)	-0.655%

Structure (SMILES)	inhibition
Cc1ccc(-n2[nH]c(C)c(/C=N/NC(=O)c3cccc([N+](=O)[O-])c3)c2=O)cc1C	97% (active)
CCOC(=O)COc1ccc([N+](=O)[O-])cc1	3.19%
O=C1/C(=C\c2cccnc2)CN(Cc2ccccc2)C/C1=C\c1cccnc1	96.1% (active)
CC(=O)Nc1cccc(NC(=O)CSc2nccn2Cc2ccc(F)cc2)c1	98.1% (active)
COc1ccc(-c2nnc(SCc3cccnc3)o2)cc1	-15%
CCCc1nnc(NC(=O)CN2C(=O)c3ccccc3S2(=O)=O)s1	1.19%
Cc1ccccc1-n1c(C)cc(/C=C2\NC(=O)NC2=O)c1C	-11.5%
O=C(c1ccc(NS(=O)(=O)c2ccc3[nH]c(=O)[nH]c3c2)cc1)N1CCCCC1	0.0938%
O=C(NCc1ccc2c(c1)OCO2)c1c(-c2ccsc2)sc2ccccc12	3.11%
CCOC(=O)[C@H]1[C@H]2COc3ccccc3[C@@H]2N2C(=O)CN(Cc3ccccc3)C(=O)[C@@]12C	-1.27%
C/C(=C/c1ccccc1)C(=O)N1CCN(c2ccccc2)CC1	44%
CCc1ccc(NC(=O)CN2C(=O)CSC2=O)cc1	96% (active)
Nn1c(SCC(=O)Nc2ccc3c(c2)CCC3)nnc1C1CC1	98.6% (active)
COc1ccccc1C(CNC(=O)c1ccc(C)c(S(=O)(=O)N2CCCCC2)c1)N(C)C (configuration not stated)	-5.4%
CCC1S/C(=N/N=C/c2ccco2)NC1=O (configuration not stated)	-6.96%
C[C@H](CO)N1C[C@H](C)[C@@H](CN(C)S(=O)(=O)c2ccc(F)cc2)Oc2ccc(NC(=O)CCC(F)(F)F)cc2C1=O	-3.84%
Cc1ccc(NC2(C#N)C(=O)Nc3ccccc32)cc1 (configuration not stated)	97.6% (active)
Nc1nc(SCC(=O)NN(c2ccccc2)c2ccccc2)n[nH]1	87.6% (active)
O=C(CSc1nc2nccnc2c(=O)n1Cc1cccs1)Nc1ccccc1F	98.7% (active)
Cc1ccc(CC2C(=O)N(c3ccc(F)cc3)C(=O)C2C)cc1 (configuration not stated)	1.22%
COc1cccc2c(N/N=C/c3ccco3)cc(C)nc12	91.2% (active)
C=CCn1c(Cn2nnc3ccccc32)nnc1SCC(=O)N/N=C/c1cc(Br)cc(OC)c1O	98.4% (active)
CCc1nnc(NC(=O)CSc2nnc(Cc3ccccc3)n2-c2ccc(OC)cc2)s1	-14.6%
